From PubChem BioAssay (NCATS)
Results filed as inconclusive are left out. Activity calls are given as the source filed them. Calls follow the shape of the dose curve; as a rule, active = well fitted inhibition curve with a large enough effect; inconclusive = small, poorly fitted or top-dose-only effect; inactive = flat fitted curve, though single readings scatter.

Experiments:
KB-3-1 = test: Cytotoxic Profiling of Annotated Libraries Using Quantitative High-Throughput Screening (AID 1296008); details: Five cell lines viability, CellTiter-Glo ATP luminescence, 48-72 h; max response: hits give low values; as to max response: % is scaled to controls: 0 for no effect and ±100 for the full control effect
How it was run: (§1)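 Compounds were pin-transferred onto cells and incubated 48 or 72 hr at 37 degree Celsius, 95% humidity. CellTiter-Glo was added, plates sat 10 min at room temperature, then ATP-coupled luminescence was imaged as the viability read-out.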

NIH3T3 [1] = test: as above; details: Five cell lines viability, CellTiter-Glo ATP luminescence, 48-72 h; max response: hits give low values
How it was run: as §1

HACAT = test: qHTS assay to identify novel small-molecules to repurpose for Merkel cell carcinoma treatment (AID 1296009); details: MCC and control cell lines, CellTiter-Glo viability, 72 h; at 44.8 µM (top of the series) unless noted
How it was run: (§2)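 Luminescence from CellTiter-Glo, read 10 min after addition at room temperature, reported viability following a 72 hr, 37 degree celsius treatment with NPC or MIPE compounds in titration; values normalized to plate controls.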

NIH3T3 [2] = test: as above; details: MCC and control cell lines, CellTiter-Glo viability, 72 h; at 44.8 µM (top of the series) unless noted
How it was run: as §2

CRL-7250 = normal cell line; test: as above; details: MCC and control cell lines, CellTiter-Glo viability, 72 h; at 44.8 µM (top of the series) unless noted
How it was run: as §2

HEK293T = test: as above; details: MCC and control cell lines, CellTiter-Glo viability, 72 h; at 44.8 µM (top of the series) unless noted
How it was run: as §2

Measured: max response
Also: nearly all actives have a fitted effect of over 60% in size.

C/C=C(\C)C(=O)OC1C(C)OC(OC2C(C)OC(OC3CCC4(C)C(=CCC5C4CCC4(C)C(C(C)OC6OC(COC7OC(CO)C(O)C(O)C7O)C(O)C(O)C6O)CCC54O)C3)CC2OC)C(O)C1OC (centres undefined)
inactive: KB-3-1 0.359% | NIH3T3 [1] | HACAT inactive [at 9.27 µM] | NIH3T3 [2] inactive [at 9.27 µM]

COC1=CC(=O)O[C@@H](CCc2ccccc2)C1
inactive: KB-3-1 | NIH3T3 [1] | CRL-7250 | NIH3T3 [2]

CN1[C@H]2C[C@H](OC(=O)[C@H](CO)c3ccccc3)C[C@@H]1[C@@H](O)C2
inactive: KB-3-1 1.1% | NIH3T3 [1] | HACAT | HEK293T

Clc1ccc(OCC2=NCCN2)cc1Cl
inactive: KB-3-1 6.44% | NIH3T3 [1] | CRL-7250 | HACAT | HEK293T | NIH3T3 [2]

COc1c(C(C)C)cc2c(c1O)[C@@]1(C(=O)O)CCCC(C)(C)C1CC2 (some centres undefined)
inactive: KB-3-1 | NIH3T3 [1] 0.972% | CRL-7250 | HEK293T

COc1cc(C(=O)O[C@H]2[C@@H]3C=CO[C@@H](O[C@@H]4O[C@H](CO)[C@@H](O)[C@H](O)[C@H]4O)[C@@H]3[C@@]3(CO)O[C@@H]23)ccc1O
inactive: KB-3-1 | NIH3T3 [1] | HACAT inactive [at 17.4 µM]

COC1CC(OC2CCC3(C)C(=CCC4C3CCC3(C)C(C(C)OC5OC(COC6OC(CO)C(O)C(O)C6O)C(O)C(O)C5O)CCC43O)C2)OC(C)C1OC1OC(C)C(O)C(OC)C1O (centres undefined)
inactive: KB-3-1 9.26% | NIH3T3 [1] | HACAT inactive [at 9.27 µM]

CCC(C)(C#N)O[C@@H]1O[C@H](CO)[C@@H](O)[C@H](O)[C@H]1O (some centres undefined)
not listed: CRL-7250
inactive: all other assays above

CCN1C[C@]2(COC)[C@H](O)C[C@H](OC)[C@]34[C@@H]5C[C@]6(O)[C@H](OC(=O)c7ccccc7)[C@@H]5[C@@](O)([C@H]([C@H](OC)[C@H]23)[C@@H]14)[C@@H](O)[C@@H]6OC
inactive: KB-3-1 2.1% | NIH3T3 [1] | CRL-7250 | HEK293T

CC[C@H]1CN2CC[C@H]1C[C@H]2[C@H](O)c1ccnc2ccc(OC)cc12
inactive: KB-3-1 0.288% | NIH3T3 [1] | CRL-7250 | HACAT | NIH3T3 [2]

C=C(CO)C(=O)O[C@H]1C/C(C)=C/CC/C(CO)=C/[C@H]2OC(=O)C(=C)[C@H]12
inactive: KB-3-1 | NIH3T3 [1] | HACAT | NIH3T3 [2]

Cc1c(Cl)cccc1S(=O)(=O)Nc1nc(CC(=O)N2CCN(C)CC2)cs1
inactive: KB-3-1 | NIH3T3 [1] | HACAT

COC1=CC(=O)O[C@@H](/C=C/c2ccccc2)C1
inactive: KB-3-1 | NIH3T3 [1] | HACAT | NIH3T3 [2]

OC1(c2ccc(Cl)cc2)c2ccccc2C2=NCCN21 (centres undefined)
inactive: KB-3-1 7.32% | NIH3T3 [1] | CRL-7250 | NIH3T3 [2]

OCCCCC#Cc1cncc(OC[C@@H]2CCN2)c1
inactive: KB-3-1 -3.78% | NIH3T3 [1] | CRL-7250 | HACAT | NIH3T3 [2]

CC1=CC2/C=C(\C)CCC(O)C3OC(C)(C)OC3CC(=O)OC23C(=O)NC(CC(C)C)C3C1C (centres undefined)
inactive: KB-3-1 | NIH3T3 [1] | HACAT inactive [at 17.4 µM]

COc1ccccc1CN[C@H]1C2CCN(CC2)[C@H]1C(c1ccccc1)c1ccccc1
inactive: KB-3-1 -8.54% | NIH3T3 [1] | CRL-7250 | HACAT | NIH3T3 [2]

C=CC(C)(C)c1[nH]c2cccc3c2c1C[C@@H]1[C@@H]3[C@@H](OC(C)=O)[C@H](C)CN1C
inactive: KB-3-1 4.47% | NIH3T3 [1] | HACAT | HEK293T | NIH3T3 [2]

C[C@]12CC[C@H]3[C@@H]([C@H](O)CC4=CC(=O)CC[C@@]43C)[C@@H]1CC[C@@H]2O
inactive: KB-3-1 5.15% | NIH3T3 [1] | CRL-7250 | NIH3T3 [2]
